This note sets out measurements from paper PMC7862700, “An all-to-all approach to the identification of sequence-specific readers for epigenetic DNA modifications on cytosine”.

What all share (experiment): DAPPL (digital affinity profiling via proximity ligation, sequencing); 10 mM Tris-HCl pH 7.5, 50 mM NaCl, 1 mM DTT, 4% glycerol, room temperature, 30 min; GST-TFs on glutathione beads, 16-mer random dsDNA library, 0.1% formaldehyde crosslink after washing; high values mean tight binding
One experiment has as its target T1, FEV (Homo sapiens, UniProt Q99581 1-238).
T1 sequence: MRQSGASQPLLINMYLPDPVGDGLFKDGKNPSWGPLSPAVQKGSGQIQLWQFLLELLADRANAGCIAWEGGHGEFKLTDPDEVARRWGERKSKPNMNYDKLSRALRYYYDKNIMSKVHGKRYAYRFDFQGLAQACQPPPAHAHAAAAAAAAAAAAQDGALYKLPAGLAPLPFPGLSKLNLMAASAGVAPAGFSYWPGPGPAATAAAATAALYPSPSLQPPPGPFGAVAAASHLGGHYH
The note with it: protein: recombinant; tags: N-terminal GST; dsDNA, one strand shown. In short, it runs like this: (§1)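 In yeast, human transcription factors were expressed with a GST fusion, then pulled down on glutathione beads and given DNA barcodes. Pooled with a tag-only sample, they were exposed to 200 nmole of a 16-mer random double-stranded DNA library (Tris/NaCl/DTT/glycerol buffer, room temperature, 30 min), washed, crosslinked with 0.1% formaldehyde, proximity-ligated using BsaI/T4 ligase for 1 h at 37 °C, PCR-amplified and read on an Illumina NextSeq500. Each hexamer's frequency of reads for a factor, divided by the matching frequency for the tag-only sample, gives the binding signal.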

The next experiment has as its target ETV5 (Homo sapiens, UniProt P41161 1-510). The note with it: protein: recombinant; tags: N-terminal GST; dsDNA, one strand shown. In short, it runs like this:
as §1

In another experiment the target is HSF1 (Homo sapiens, UniProt Q00613 1-529). Conditions: protein: recombinant; tags: N-terminal GST; chain copies: 3; dsDNA, one strand shown. In short, it runs like this: as §1
Another experiment deals with T2, SPIC (Homo sapiens, UniProt Q8N5J4 1-248).
T2 sequence: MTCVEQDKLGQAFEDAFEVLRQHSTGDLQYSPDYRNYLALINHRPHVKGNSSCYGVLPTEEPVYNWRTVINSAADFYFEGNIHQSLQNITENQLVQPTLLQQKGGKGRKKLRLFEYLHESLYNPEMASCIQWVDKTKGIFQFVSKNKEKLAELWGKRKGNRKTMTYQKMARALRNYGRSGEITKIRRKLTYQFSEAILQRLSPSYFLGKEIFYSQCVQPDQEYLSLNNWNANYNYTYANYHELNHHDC
The note with it: protein: recombinant; tags: N-terminal GST; dsDNA, one strand shown. In short, it runs like this:
as §1

In a further experiment the target is ELF4 (Homo sapiens, UniProt Q99607 1-663). The note with it: protein: recombinant; tags: N-terminal GST; dsDNA, one strand shown. In short, it runs like this:
as §1

The next experiment addresses T3, ELK4 (Homo sapiens, UniProt P28324-2 1-405).
T3 sequence: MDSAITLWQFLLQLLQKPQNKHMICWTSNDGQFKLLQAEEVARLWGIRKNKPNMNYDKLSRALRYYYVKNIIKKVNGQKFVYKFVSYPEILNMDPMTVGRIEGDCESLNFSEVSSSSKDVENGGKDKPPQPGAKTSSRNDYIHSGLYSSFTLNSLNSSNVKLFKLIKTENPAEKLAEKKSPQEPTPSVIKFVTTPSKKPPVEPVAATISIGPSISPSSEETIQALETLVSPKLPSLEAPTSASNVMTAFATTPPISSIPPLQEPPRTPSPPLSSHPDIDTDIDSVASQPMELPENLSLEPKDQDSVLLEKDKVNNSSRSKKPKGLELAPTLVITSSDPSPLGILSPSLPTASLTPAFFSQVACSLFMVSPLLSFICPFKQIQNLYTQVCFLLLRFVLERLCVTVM
Conditions: protein: recombinant; tags: N-terminal GST; dsDNA, one strand shown. In short, it runs like this:
as §1

The target of the next experiment is T4, ETV2 (Homo sapiens, UniProt O00321 1-342).
T4 sequence: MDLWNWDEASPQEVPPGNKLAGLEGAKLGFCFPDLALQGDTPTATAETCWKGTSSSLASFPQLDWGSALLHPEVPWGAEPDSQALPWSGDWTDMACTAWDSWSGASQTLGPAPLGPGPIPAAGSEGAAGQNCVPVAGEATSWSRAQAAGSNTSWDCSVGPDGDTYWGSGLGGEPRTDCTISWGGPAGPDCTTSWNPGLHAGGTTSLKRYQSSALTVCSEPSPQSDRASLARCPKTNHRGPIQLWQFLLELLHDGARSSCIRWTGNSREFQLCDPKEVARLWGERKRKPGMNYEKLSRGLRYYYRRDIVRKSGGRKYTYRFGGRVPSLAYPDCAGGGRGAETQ
Conditions: protein: recombinant; tags: N-terminal GST; dsDNA, one strand shown. In short, it runs like this: as §1

The next experiment addresses T5, ELF3 (Homo sapiens, UniProt P78545 1-371).
T5 sequence: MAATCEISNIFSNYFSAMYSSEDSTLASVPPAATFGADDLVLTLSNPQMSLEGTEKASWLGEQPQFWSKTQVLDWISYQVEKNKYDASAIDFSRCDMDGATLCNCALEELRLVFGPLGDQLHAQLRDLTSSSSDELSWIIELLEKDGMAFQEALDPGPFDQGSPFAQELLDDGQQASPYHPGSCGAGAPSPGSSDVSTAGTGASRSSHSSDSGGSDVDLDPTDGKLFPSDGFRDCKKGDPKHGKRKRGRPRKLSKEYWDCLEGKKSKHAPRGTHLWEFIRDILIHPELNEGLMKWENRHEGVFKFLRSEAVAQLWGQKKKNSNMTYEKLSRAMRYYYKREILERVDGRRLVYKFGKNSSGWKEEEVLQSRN
Conditions: protein: recombinant; tags: N-terminal GST; dsDNA, one strand shown. In short, it runs like this:
as §1

A further experiment concerns the target CRX (Homo sapiens, UniProt O43186 1-299). Conditions: protein: recombinant; tags: N-terminal GST; dsDNA, one strand shown. In short, it runs like this: as §1
In the next experiment the target is ETV1 (Homo sapiens, UniProt P50549 1-477). Conditions: protein: recombinant; tags: N-terminal GST; dsDNA, one strand shown. In short, it runs like this: as §1
The target in another experiment is T6, ERF (Homo sapiens, UniProt P50548 1-548).
T6 sequence: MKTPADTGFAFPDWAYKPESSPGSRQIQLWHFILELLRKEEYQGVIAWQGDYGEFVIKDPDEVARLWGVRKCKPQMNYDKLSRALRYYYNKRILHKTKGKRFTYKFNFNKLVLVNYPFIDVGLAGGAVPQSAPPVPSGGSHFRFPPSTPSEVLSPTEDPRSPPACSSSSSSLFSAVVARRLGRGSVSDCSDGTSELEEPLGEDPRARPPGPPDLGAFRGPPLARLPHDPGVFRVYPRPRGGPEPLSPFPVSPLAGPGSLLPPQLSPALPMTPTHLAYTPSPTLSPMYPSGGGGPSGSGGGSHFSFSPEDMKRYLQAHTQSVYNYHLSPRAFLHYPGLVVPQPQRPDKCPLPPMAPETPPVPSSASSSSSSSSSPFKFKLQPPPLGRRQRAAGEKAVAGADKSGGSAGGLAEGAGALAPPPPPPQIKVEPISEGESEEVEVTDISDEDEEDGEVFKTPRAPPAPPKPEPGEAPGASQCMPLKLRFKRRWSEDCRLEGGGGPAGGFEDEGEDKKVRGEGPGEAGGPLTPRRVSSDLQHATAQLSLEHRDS
The note with it: protein: recombinant; tags: N-terminal GST; dsDNA, one strand shown. In short, it runs like this: as §1

In another experiment the target is T7, ETV3L (Homo sapiens, UniProt Q6ZN32 1-361).
T7 sequence: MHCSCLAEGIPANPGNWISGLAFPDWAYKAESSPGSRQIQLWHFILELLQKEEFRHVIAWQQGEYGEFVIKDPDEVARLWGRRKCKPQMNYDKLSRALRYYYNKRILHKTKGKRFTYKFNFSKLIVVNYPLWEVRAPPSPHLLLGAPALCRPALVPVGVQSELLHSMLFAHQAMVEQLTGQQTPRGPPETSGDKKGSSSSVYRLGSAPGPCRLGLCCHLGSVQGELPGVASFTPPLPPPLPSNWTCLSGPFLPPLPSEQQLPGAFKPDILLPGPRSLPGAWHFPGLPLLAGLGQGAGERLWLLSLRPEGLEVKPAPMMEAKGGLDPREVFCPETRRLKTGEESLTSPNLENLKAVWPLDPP
Conditions: protein: recombinant; tags: N-terminal GST; dsDNA, one strand shown. In short, it runs like this:
as §1

Another experiment addresses T8, ETS2 (Homo sapiens, UniProt P15036 1-469).
T8 sequence: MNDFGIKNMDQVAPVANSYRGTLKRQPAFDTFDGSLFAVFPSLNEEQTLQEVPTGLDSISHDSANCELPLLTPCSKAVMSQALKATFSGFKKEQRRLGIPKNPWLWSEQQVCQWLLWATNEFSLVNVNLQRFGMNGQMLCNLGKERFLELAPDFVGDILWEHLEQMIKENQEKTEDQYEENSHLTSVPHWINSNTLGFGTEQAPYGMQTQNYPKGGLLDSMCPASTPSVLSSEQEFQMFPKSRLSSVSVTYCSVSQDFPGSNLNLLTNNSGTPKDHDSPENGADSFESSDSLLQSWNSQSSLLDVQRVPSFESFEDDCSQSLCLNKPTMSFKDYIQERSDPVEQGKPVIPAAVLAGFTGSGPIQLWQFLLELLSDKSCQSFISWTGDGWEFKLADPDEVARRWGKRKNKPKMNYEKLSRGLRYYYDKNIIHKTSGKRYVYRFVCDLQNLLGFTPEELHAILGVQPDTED
The note with it: protein: recombinant; tags: N-terminal GST; dsDNA, one strand shown. In short, it runs like this:
as §1

For the next experiment, the target named is T9, SPDEF (Homo sapiens, UniProt O95238 1-335).
T9 sequence: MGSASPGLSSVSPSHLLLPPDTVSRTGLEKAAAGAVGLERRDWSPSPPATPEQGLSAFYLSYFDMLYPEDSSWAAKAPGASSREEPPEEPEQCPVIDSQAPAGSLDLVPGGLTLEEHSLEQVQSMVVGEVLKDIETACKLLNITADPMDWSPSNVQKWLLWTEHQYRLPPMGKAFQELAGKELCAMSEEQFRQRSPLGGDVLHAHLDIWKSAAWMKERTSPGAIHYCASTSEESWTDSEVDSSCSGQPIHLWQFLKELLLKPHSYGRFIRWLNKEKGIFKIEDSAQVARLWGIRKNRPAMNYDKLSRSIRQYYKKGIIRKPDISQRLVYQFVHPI
Conditions: protein: recombinant; tags: N-terminal GST; dsDNA, one strand shown. In short, it runs like this: as §1

The target of a further experiment is T10, ETV7 (Homo sapiens, UniProt Q9Y603 1-341).
T10 sequence: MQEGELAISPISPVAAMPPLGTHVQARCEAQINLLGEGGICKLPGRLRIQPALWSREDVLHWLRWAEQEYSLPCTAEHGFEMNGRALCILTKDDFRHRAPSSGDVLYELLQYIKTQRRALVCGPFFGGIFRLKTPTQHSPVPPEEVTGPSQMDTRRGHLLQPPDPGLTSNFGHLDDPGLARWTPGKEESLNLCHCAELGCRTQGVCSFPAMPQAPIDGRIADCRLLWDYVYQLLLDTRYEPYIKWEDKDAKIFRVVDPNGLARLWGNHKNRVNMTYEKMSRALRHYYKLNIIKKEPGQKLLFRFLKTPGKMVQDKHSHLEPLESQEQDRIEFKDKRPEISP
Conditions: protein: recombinant; tags: N-terminal GST; dsDNA, one strand shown. In short, it runs like this: as §1

Another experiment deals with T11, ELF5 (Homo sapiens, UniProt Q9UKW6-2 1-255).
T11 sequence: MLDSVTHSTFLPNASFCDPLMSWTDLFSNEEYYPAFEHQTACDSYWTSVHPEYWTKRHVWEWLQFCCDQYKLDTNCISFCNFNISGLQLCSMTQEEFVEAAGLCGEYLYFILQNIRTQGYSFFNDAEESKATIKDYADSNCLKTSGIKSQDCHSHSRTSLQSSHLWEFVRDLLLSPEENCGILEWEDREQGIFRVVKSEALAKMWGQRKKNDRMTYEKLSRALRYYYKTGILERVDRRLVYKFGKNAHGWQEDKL
Conditions: protein: recombinant; tags: N-terminal GST; dsDNA, one strand shown. In short, it runs like this: as §1

The target of the next experiment is T12, ETV3 (Homo sapiens, UniProt P41162-2 1-143).
T12 sequence: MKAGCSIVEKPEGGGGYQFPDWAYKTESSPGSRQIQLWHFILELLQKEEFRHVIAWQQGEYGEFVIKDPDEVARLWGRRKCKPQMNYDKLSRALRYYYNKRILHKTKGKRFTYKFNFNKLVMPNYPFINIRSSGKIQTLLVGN
Conditions: protein: recombinant; tags: N-terminal GST; dsDNA, one strand shown. In short, it runs like this:
as §1

The target in a further experiment is ETV6 (Homo sapiens, UniProt P41212 1-452). Conditions: protein: recombinant; tags: N-terminal GST; dsDNA, one strand shown. In short, it runs like this:
as §1

HSF1, sequence (Q00613 whole entry): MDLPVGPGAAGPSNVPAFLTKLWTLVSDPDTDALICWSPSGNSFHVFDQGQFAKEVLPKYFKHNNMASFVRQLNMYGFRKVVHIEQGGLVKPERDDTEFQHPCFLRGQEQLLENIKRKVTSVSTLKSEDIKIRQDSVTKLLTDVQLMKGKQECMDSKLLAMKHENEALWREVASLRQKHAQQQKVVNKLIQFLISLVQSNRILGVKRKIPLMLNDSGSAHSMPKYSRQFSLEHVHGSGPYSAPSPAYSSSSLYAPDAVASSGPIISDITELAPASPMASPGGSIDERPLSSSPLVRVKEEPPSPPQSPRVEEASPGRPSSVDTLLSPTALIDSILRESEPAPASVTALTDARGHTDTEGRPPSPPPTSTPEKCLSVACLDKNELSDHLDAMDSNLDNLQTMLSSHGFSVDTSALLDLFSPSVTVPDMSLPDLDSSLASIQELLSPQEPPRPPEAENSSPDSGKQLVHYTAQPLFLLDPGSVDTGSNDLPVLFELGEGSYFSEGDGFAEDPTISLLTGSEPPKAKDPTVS
ETV6, sequence (P41212 whole entry): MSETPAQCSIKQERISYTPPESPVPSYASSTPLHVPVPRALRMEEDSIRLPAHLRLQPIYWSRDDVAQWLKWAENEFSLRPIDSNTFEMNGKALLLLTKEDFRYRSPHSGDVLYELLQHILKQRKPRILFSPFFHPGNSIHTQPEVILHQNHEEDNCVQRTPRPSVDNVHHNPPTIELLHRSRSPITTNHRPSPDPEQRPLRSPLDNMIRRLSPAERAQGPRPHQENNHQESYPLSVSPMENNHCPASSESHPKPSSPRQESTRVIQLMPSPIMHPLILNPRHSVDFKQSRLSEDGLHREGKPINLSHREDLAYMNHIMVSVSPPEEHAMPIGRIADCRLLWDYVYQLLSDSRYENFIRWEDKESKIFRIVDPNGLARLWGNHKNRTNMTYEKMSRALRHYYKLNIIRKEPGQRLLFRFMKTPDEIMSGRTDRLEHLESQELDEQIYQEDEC
CRX, sequence (O43186 whole entry): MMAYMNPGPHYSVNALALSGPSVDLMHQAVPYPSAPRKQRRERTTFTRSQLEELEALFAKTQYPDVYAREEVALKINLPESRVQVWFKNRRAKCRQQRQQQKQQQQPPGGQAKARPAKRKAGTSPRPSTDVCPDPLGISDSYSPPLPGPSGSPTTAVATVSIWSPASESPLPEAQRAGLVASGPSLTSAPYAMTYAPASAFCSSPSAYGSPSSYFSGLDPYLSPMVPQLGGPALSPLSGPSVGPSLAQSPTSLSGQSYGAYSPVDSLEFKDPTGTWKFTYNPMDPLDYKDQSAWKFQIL
ETV5, sequence (P41161 whole entry): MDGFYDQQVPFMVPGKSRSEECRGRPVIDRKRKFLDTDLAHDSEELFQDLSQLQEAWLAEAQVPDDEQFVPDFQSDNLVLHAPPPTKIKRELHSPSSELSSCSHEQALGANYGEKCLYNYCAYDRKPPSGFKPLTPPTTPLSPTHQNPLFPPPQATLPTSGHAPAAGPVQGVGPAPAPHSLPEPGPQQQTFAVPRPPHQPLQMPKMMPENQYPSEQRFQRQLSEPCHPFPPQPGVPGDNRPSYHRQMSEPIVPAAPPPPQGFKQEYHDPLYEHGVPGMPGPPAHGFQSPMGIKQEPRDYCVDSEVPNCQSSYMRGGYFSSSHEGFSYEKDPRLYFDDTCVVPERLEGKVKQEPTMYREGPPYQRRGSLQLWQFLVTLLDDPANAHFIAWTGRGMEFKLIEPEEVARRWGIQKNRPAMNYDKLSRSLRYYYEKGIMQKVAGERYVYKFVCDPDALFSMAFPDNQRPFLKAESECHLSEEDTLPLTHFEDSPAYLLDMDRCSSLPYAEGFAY
ELF4, sequence (Q99607 whole entry): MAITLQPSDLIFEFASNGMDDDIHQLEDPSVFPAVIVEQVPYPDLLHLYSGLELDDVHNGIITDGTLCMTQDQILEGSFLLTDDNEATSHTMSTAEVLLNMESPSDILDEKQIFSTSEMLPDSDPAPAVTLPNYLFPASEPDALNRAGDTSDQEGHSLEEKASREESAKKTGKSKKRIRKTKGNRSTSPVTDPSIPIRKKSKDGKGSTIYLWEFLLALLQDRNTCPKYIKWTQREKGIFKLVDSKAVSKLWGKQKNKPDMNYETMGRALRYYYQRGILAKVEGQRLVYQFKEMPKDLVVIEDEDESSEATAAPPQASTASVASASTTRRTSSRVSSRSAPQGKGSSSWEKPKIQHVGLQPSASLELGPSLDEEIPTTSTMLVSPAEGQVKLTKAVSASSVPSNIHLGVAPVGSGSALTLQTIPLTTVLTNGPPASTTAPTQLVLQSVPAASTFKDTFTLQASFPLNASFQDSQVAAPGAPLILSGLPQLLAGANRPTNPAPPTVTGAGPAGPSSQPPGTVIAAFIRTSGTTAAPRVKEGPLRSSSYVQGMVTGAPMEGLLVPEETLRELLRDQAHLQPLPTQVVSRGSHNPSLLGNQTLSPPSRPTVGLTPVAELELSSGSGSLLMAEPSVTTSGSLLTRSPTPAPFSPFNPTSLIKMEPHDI
ETV1, sequence (P50549 whole entry): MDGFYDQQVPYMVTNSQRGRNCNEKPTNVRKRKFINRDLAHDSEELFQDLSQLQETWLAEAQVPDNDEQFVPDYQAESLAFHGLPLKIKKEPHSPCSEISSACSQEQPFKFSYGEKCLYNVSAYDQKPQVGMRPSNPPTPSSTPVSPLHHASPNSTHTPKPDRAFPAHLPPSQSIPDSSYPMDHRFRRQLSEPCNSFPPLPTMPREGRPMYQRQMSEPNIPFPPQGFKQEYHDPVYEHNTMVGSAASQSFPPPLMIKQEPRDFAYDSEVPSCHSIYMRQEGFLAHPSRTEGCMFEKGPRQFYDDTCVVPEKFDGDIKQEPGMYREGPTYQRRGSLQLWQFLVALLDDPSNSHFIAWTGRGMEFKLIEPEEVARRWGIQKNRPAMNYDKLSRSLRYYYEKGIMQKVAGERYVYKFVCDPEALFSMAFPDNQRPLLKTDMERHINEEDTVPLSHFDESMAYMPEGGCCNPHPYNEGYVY

Turning to CTTCCC, the binding signal was 1.91 fold enrichment (6-mer frequency, TF over GST control) with FEV; 2.24 fold enrichment (6-mer frequency, TF over GST control) in the experiment with ETV5; 1.55 fold enrichment (6-mer frequency, TF over GST control) in the experiment with HSF1; 2.34 fold enrichment (6-mer frequency, TF over GST control) in the experiment with SPIC; 1.95 fold enrichment (6-mer frequency, TF over GST control) in the experiment with ELF4; 1.81 fold enrichment (6-mer frequency, TF over GST control) in the experiment with ELK4. Also, the binding signal in the experiment with ETV2 was 2.4 fold enrichment (6-mer frequency, TF over GST control); with ELF3, 2.12 fold enrichment (6-mer frequency, TF over GST control); in the experiment with CRX, 1.33 fold enrichment (6-mer frequency, TF over GST control); in the experiment with ETV1, 2.01 fold enrichment (6-mer frequency, TF over GST control); with ERF, 1.94 fold enrichment (6-mer frequency, TF over GST control); with ETV3L, 2.18 fold enrichment (6-mer frequency, TF over GST control). Further, the binding signal is 2.32 fold enrichment (6-mer frequency, TF over GST control) with ETS2; 2.14 fold enrichment (6-mer frequency, TF over GST control) in the experiment with SPDEF; 1.95 fold enrichment (6-mer frequency, TF over GST control) with ETV7; 3.61 fold enrichment (6-mer frequency, TF over GST control) with ELF5; 2.3 fold enrichment (6-mer frequency, TF over GST control) with ETV3; 2.54 fold enrichment (6-mer frequency, TF over GST control) in the experiment with ETV6.
